CASP6 VEID inh = caspase-6 (human) enzyme inhibition | P55212 | purified caspase-6, Z-VEID-R110 cleavage fluorescence | inhibition, % at 12.5 µM | actives 0.53% (n = 350,000);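 active = mean inhibition across replicates at least about 35%, with every replicate also reaching that limit, limit read from the data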;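 note: 0% = median of neutral control wells and 100% = no fluorescence left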
PglD DTNB = PglD (C. jejuni) enzyme inhibition; purified PglD enzyme, DTNB colorimetric CoA detection; inhibition, % at 12.5 µM; actives 0.098% (n = 360,000); in the data active = inhibition above about 16%, passing the limit was not always enough
ALR H2O2 inh = inhibitors of human sulfhydryl oxidase ALR; P55789; purified ALR, DTT oxidation, H2O2 HRP-luminol luminescence; inhibition, % (no concentration beside the values); actives 3.8% (n = 290,000); AID 485317;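 active = mean replicate inhibition above about 79%, with every replicate also reaching it, limit read from the data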
NSD2 inh = NSD2 (human) methyltransferase inhibition; inhibition, % at 12.5 µM; actives 0.54% (n = 310,000); NSD2 peptide methylation, AlphaScreen, 120 min; in the data active = inhibition above about 50%
Env fusion inh = HIV envelope-mediated fusion inhibition. AID 651610. actives 1.1% (n = 360,000). inhibition, % at 12.3 µM. HeLa-JRFL Env/CEM21 cell fusion, luciferase;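 active = mean replicate inhibition score of at least 50 and every replicate individually at or above 50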;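 note: 0% = plate neutral controls and 100% = maraviroc near 300 nM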
CFTR F508del cor = CFTR F508del correction in bronchial cells. activity (quench increase), % at 7.58 µM. AID 720511. CFBE cells, YFP halide quenching; stimulated with forskolin plus potentiator P3; % fluorescence drop versus neutral controls. actives 0.36% (n = 350,000);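 active = mean added fluorescence quench of at least 8% versus neutral control, with both replicates also reaching 8%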;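 note: cells transiently co-express mutant CFTR-F508del with the halide-sensitive YFP; corrector assay measuring rescue of mutant channel to the surface after 24 h compound exposure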
Starred values were filed as active, the others as inactive; / = not tested or not shown; [ ] = dose if it differs, or a comment. An excerpt weighted towards active compounds, which were near 4.1% of everything screened.

SMILES	CASP6 VEID inh	PglD DTNB	ALR H2O2 inh	NSD2 inh	Env fusion inh	CFTR F508del cor
COc1ccc2c(C)cc(SCC(=O)NC3CCCC3)nc2c1	2	-1	/	0	/	-3
COc1ccc2[nH]c(=S)[nH]c2c1	/	5	98*	0	/	/
CC(=O)c1cccc(NC(=O)CSc2ccc(-c3ccc4c(c3)OCO4)nn2)c1	0	-1	47	1	-25	-4
C[C@@H]1CN([C@@H](C)CO)C(=O)c2cc(NC(=O)CCC(F)(F)F)ccc2O[C@@H](C)CCCCO[C@@H]1CN(C)C(=O)C1CCCCC1	1	-2	/	/	-5[16.7 µM]	-1
Cc1ccc(-c2cn3c(=S)[nH]nc3s2)cc1	/	/	86*	-2	-55	/
CO[C@H]1CN(C)C(=O)c2ccc(NC(C)=O)cc2OC[C@H](C)N(Cc2ccccc2F)C[C@H]1C	-1	1	/	/	5[16.7 µM]	-3
COC(=O)C1=C(C)N(C)C(=NCc2ccc3c(c2)OCO3)NC1c1cccc(C(F)(F)F)c1 (stereo not given)	-7	/	/	/	20	3
CCOC(=O)c1nc(Nc2ccc(Nc3ccccc3)cc2)c2ccccc2n1	1	/	/	-3	13	1
Cn1cnnc1SCC(=O)Nc1ccc(S(=O)(=O)N2CCOCC2)cc1	2	-2	-2	13	2	12*
O=c1[nH]c2ccccc2c(O)c1O	8	32*	/	/	/	1
CC(C)NC(=O)Nc1ccc2c(c1)C(=O)N([C@H](C)CO)C[C@H](C)[C@H](CN(C)Cc1ccc(C(=O)O)cc1)OCCCC[C@H](C)O2	-1	-3	/	/	0[16.7 µM]	1
CCC(=O)N1[C@@H](CO)[C@H](c2ccccc2)C12CN(C(=O)c1ccc(F)cc1)C2	-2	/	/	/	/	0
COc1ccccc1NC(=O)CSC1=NC(=O)C(Cc2ccccc2)C(=O)N1 (stereo not given)	8	0	99*	1	2	-3
O=C(CNC1CCCCC1)NN=C(c1ccccc1)c1ccccc1	0	/	-1	-3	18	12*
CCOC(=O)SC1=N/C(=C\c2ccc(N(C)C)cc2)C(=O)S1	7	/	84*	14	/	4
CC(C)c1ccc(N(C(=O)c2ccco2)C(C(=O)NC2CCCC2)c2ccncc2)cc1 (stereo not given)	/	-3	/	2	62*	-2
O=S(=O)(Nc1ccc(N2CCCCC2)cc1)c1ccc(F)c(F)c1	-1	/	99*	8	10	/
COc1ccccc1NCC(O)Cn1c2ccccc2c2ccccc21 (stereo not given)	/	-3	87*	-1	1	/
O=C(NCc1ccc(F)cc1)[C@@H]1[C@@H](CO)[C@@H]2Cn3c(cccc3=O)[C@H]1N2C(=O)Cc1ccccn1	-1	-1	/	/	-3[16.7 µM]	/
O=C(N/N=C/c1sc(N2CCOCC2)nc1-c1ccccc1)c1cccc(S(=O)(=O)N2CCOCC2)c1	-2	/	-6	11	88*	-1
COc1ccc(NCc2nnc(SCC(=O)c3ccc(OC)cc3)o2)cc1	/	-3	98*	1	-8	/
N/C(=N\N=C\c1ccc(O)cc1)c1nonc1N	0	/	99*	11	-90	-1
O=C(C[C@H]1CC[C@H]2[C@@H](COC[C@@H](O)CN2S(=O)(=O)c2ccc(Oc3ccccc3)cc2)O1)NC1CCC1	-10	-81	/	/	/	2
CC(=O)N(C)C[C@H]1Oc2cc(C3=CCCCC3)ccc2S(=O)(=O)N([C@H](C)CO)C[C@H]1C	/	/	/	/	19[16.7 µM]	-1
C[C@@H]1CN([C@H](C)CO)C(=O)c2cc(NC(=O)NC3CCCCC3)ccc2O[C@H]1CN(C)Cc1ccc(C(=O)O)cc1	-1	4	/	/	/	3
SMILES	CASP6 VEID inh	PglD DTNB	ALR H2O2 inh	NSD2 inh	Env fusion inh	CFTR F508del cor
CO[C@@H]1CN(C)C(=O)c2cc(NC(=O)c3ccccc3)ccc2OC[C@H](C)N(C(=O)C2CC2)C[C@H]1C	-1	3	/	/	-3[16.7 µM]	-4
Cc1noc(C)c1S(=O)(=O)N(C)C[C@@H]1Oc2c(NC(=O)C3CC3)cccc2C(=O)N([C@@H](C)CO)C[C@@H]1C	1	0	/	/	-7[16.7 µM]	0
CC(C)(C)S(=O)N1Cc2cc(C(=O)N[C@@H]3CCN(Cc4ccccc4)C3)nc(-c3cccc(C#CCC4CCCC4)c3)c2[C@H]1CCO (stereo not given in full)	-2	/	/	/	/	-1
O=C(O)C1CCN(C(=O)c2ccccc2N2C(=O)[C@@H]3Cc4c([nH]c5ccccc45)C(c4cccc(Cl)c4)N3C2=O)CC1 (stereo not given in full)	4	6	99*	/	/	3
COc1cc(OC)cc(C(=O)N2CCN=C2SCc2cccnc2)c1	-4	-7	100*	/	13	0
C[C@@H]1CN([C@H](C)CO)S(=O)(=O)c2ccc(-c3ccc(C#N)cc3)cc2O[C@H]1CN(C)Cc1ccccn1	/	0	/	/	-102[16.7 µM]	12*
O=c1c2sccc2[nH]c(=S)n1Cc1ccccc1	/	/	31	-3	14	/

From PubChem
